Measurements: PubChem BioAssay AID1159580 (chemical genetic matrix, 2015)
Several values for one entry are separate records, joined by “and”; a condition that tells them apart may be missing. Equal values may be shown once. Among all 5,500 compounds or so, about 2,000 (36%) were called active. About 18% were inconclusive and are not listed. No stated cut-off is given here; in the data, active means normalized growth mostly below about 0.91 (no sharp cut-off); inconclusive means no clear call, values can overlap the other calls; inactive means mostly above about 0.92. The list shows a part of the results.

Assay: chemical genetic growth profiling, strain panel (AID 1159580);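 further: tested at 20 µM; growth read once vehicle control cultures reached saturation at 30 °C; 1 = growth at the plate median or of vehicle wells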
Conditions: S. cerevisiae deletion strains, growth OD

Measured: normalized growth

O=c1cc(-c2ccc(O)cc2)oc2cc(O[C@@H]3O[C@H](CO)[C@@H](O)[C@H](O)[C@H]3O[C@@H]3OC[C@](O)(CO)[C@H]3O)cc(O)c12
inactive: locus YAL013W, strain DEP1, stronger effect = lower value 1.01 | locus YAL021C, strain ccr4, stronger effect = lower value 0.998 | locus YAL026C, strain drs2, stronger effect = lower value 1 | locus YAL030W, strain snc1, stronger effect = lower value 1 | locus YBL061C, strain skt5, stronger effect = lower value 1.02 | locus YBR009C, strain hhf1, stronger effect = lower value 1.01 | locus YBR021W, strain FUR4, stronger effect = lower value 0.99 | locus YBR023C, strain chs3, stronger effect = lower value 1.01 | locus YBR171W, strain sec66, stronger effect = lower value 0.982 | locus YBR229C, strain ROT2, stronger effect = lower value 1.01 | locus YBR231C, strain swc5, stronger effect = lower value 1.01 | locus YBR279W, strain paf1, stronger effect = lower value 1.01 | locus YCL011C, strain gbp2, stronger effect = lower value 1.01 | locus YCL016C, strain dcc1, stronger effect = lower value 1 | locus YCL029C, strain bik1, stronger effect = lower value 0.985 | locus YCL061C, strain MRC1, stronger effect = lower value 1.01 | locus YCL069W, strain vba3, stronger effect = lower value 0.994 | locus YCR088W, strain abp1, stronger effect = lower value 0.998 | locus YDL005C, strain med2, stronger effect = lower value 1 | locus YDL035C, strain GPR1, stronger effect = lower value 1.01 | locus YDL040C, strain nat1, stronger effect = lower value 0.997 | locus YDL074C, strain BRE1, stronger effect = lower value 1.02 | locus YDL101C, strain DUN1, stronger effect = lower value 1.02 | locus YDL134C, strain PPH21, stronger effect = lower value 1.03 | locus YDL185W, strain tfp1, stronger effect = lower value 0.981 | locus YDL192W, strain arf1, stronger effect = lower value 0.998 | locus YDR001C, strain nth1, stronger effect = lower value 1 | locus YDR069C, strain doa4, stronger effect = lower value 1.01 | locus YDR101C, strain arx1, stronger effect = lower value 0.963 | locus YDR137W, strain rgp1, stronger effect = lower value 1.01 | locus YDR159W, strain sac3, stronger effect = lower value 1.01 | locus YDR162C, strain NBP2, stronger effect = lower value 1.03 | locus YDR195W, strain ref2 0.991 | locus YDR297W, strain sur2, stronger effect = lower value 1.01 | locus YDR318W, strain mcm21, stronger effect = lower value 1.01 | locus YDR334W, strain swr1, stronger effect = lower value 1.01 | locus YDR335W, strain msn5, stronger effect = lower value 1.01 | locus YDR388W, stronger effect = lower value 0.981 | locus YDR392W, strain spt3, stronger effect = lower value 1.01 | locus YDR502C, strain sam2, stronger effect = lower value 0.993 | locus YEL003W, strain gim4, stronger effect = lower value 1.01 | locus YEL037C, strain rad23, stronger effect = lower value 0.999 | locus YEL061C, strain CIN8 (second series), stronger effect = lower value 1 | locus YEL061C, strain CIN8, stronger effect = lower value 1.01 | locus YER015W, strain faa2, stronger effect = lower value 1.01 | locus YER016W, strain bim1, stronger effect = lower value 1.01 | locus YER110C, stronger effect = lower value 0.984 | locus YER111C, strain swi4, stronger effect = lower value 1 | locus YER155C, strain BEM2 (second series), stronger effect = lower value 1.02 | locus YER155C, strain BEM2, stronger effect = lower value 1.01 | locus YER167W, strain BCK2, stronger effect = lower value 1.01 | locus YFR010W, strain ubp6, stronger effect = lower value 1.02 | locus YGL078C, strain dbp3, stronger effect = lower value 0.997 | locus YGL086W, strain mad1, stronger effect = lower value 0.984 | locus YGL167C, strain pmr1, stronger effect = lower value 1.01 | locus YGL173C, strain kem1, stronger effect = lower value 1.02 | locus YGL227W, strain vid30, stronger effect = lower value 0.994 | locus YGL240W, strain doc1, stronger effect = lower value 1.01 | locus YGL248W, strain PDE1, stronger effect = lower value 1.05 | locus YGL253W, strain hxk2, stronger effect = lower value 0.998 | locus YGR135W, strain pre9, stronger effect = lower value 0.989 | locus YGR252W, strain gcn5, stronger effect = lower value 1.04 | locus YHR013C, strain ard1, stronger effect = lower value 0.988 | locus YHR027C, strain rpn1, stronger effect = lower value 1.01 | locus YHR030C, strain SLT2, stronger effect = lower value 1.01 and 0.992 | locus YHR079C, strain IRE1 (second series), stronger effect = lower value 0.982 | locus YHR079C, strain IRE1, stronger effect = lower value 0.983 | locus YHR094C, strain hxt1, stronger effect = lower value 0.984 | locus YHR129C, strain ARP1, stronger effect = lower value 1.01 | locus YHR142W, strain chs7, stronger effect = lower value 1.01 | locus YHR200W, strain rpn10, stronger effect = lower value 0.995 | locus YIL066C, strain RNR3, stronger effect = lower value 1.02 | locus YIL073C, strain SPO22, stronger effect = lower value 1.01 | locus YIL125W, strain kgd1, stronger effect = lower value 0.989 | locus YIR030C, strain dcg1, stronger effect = lower value 1 | locus YJL092W, strain hpr5, stronger effect = lower value 1 | locus YJL095W, strain BCK1 (second series), stronger effect = lower value 1.01 | locus YJL095W, strain BCK1, stronger effect = lower value 1.06 and 1.01 | locus YJL115W, strain asf1, stronger effect = lower value 0.99 | locus YJL129C, strain trk1, stronger effect = lower value 0.998 | locus YJL134W, strain LCB3, stronger effect = lower value 1.01 | locus YJL154C, strain vps35, stronger effect = lower value 1 | locus YJL164C, strain tpk1, stronger effect = lower value 1.02 | locus YJL166W, strain qcr8, stronger effect = lower value 1.01 | locus YJL168C, strain set2, stronger effect = lower value 0.994 | locus YJL187C, strain SWE1 (second series), stronger effect = lower value 1.02 | locus YJL187C, strain SWE1, stronger effect = lower value 1.01 | locus YJR043C, strain POL32, stronger effect = lower value 1.03 | locus YJR066W, strain TOR1, stronger effect = lower value 0.982
